Reference: PubChem BioAssay AID1053124 (Broad Institute, 2014)
Entries with a potency or affinity are not part of this list. A number with no mark means an inactive call.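 The calls were made as follows: active = cell killing whose fitted half-effect concentration is at most twice the top valid dose tested; inconclusive = flat curve with 30 to 70% killing, or a poor fit; inactive = effect in the rising direction, plus the rest.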

assay: viability loss in A549 lung cells – cell-based, ATP luminescence, cherry-pick, set 2, cytotoxicity control, dose response (AID 1053124); conditions: ATP luminescence (CellTiter-Glo), 72 h; series mostly up to 26 µM; activity change, negative = cytotoxicity: at the top concentration;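 also: 0% = neutral control wells and -100% = mitoxantrone 10 µM positive control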

Row | Structure (SMILES) | activity change, negative = cytotoxicity
1 | CCN1C(=O)c2cccc3c(S(=O)(=O)N(C)C)ccc1c23 | -14.3%
2 | CC(C)C(=O)Nc1sc2c(c1C(N)=O)CCN(Cc1ccccc1)C2 | -5.15%
3 | Cc1ccc(OCC(=O)NNc2c3ccccc3nc3ccccc23)cc1 | 4.66% [at 12 µM]
4 | O=C(Nc1ccc(-c2ccco2)cc1)C1CCCN(Cc2ccco2)C1 (stereo not given) | -10.8%
5 | C#CCOc1ccc(C2C(C#N)=C(N)Oc3cc(O)ccc32)cc1 (stereo not given) | -2.97%
6 | Cn1c2ccccc2c(=O)c2ccc(F)cc21 | -4.71%
7 | CCCOc1c(Br)cc(C2C3=C(CCCC3=O)N(C)C3=C2C(=O)CCC3)cc1OC | -2.32%
8 | Cc1ccc2c(c1)-c1c(cnn1CC(=O)Nc1ccccc1N1CCN(C)CC1)CO2 | -16.3%
9 | CC/C(C)=N\Nc1nc(-c2cc3cc(OC)ccc3oc2=O)cs1 | -4.33%
10 | Cc1noc(C)c1S(=O)(=O)N(CC(=O)N1CCCCCC1)c1ccc(C(C)C)cc1 | -14.1%
11 | Cc1ccc(O)c(NC(=S)NC(=O)COc2ccc(Br)cc2)c1 | -1.55%
12 | Cc1c(Nc2c3ccccc3nc3ccccc23)c(=O)n(-c2ccccc2)n1C | 5.87%
13 | Cc1ccc(-n2c(C)cc(/C=N/NC(=O)Cn3c4ccccc4c(=O)c4ccccc43)c2C)cc1 | -3.65%
14 | [O-]/[N+](=C/c1ccccc1)c1ccccc1 | 1.21%
15 | CCOc1ccc(S(=O)(=O)Nc2ccc(C(=O)N(CC)CC(=O)NCc3cccs3)cc2)cc1 | 5.76%
16 | Cc1nc(CCNC(=O)Cc2ccc(Cl)cc2)cs1 | -3.11%
17 | C=CCn1c(=N)c(C#N)cc2c(=O)n3ccccc3nc21 | -0.422%
18 | CCOC(=O)c1cc2c(=O)n3ccccc3nc2n(CCCOC)c1=NC(=O)c1ccncc1 | -2.23%
19 | Cc1ccc(-n2nnnc2CNC(=O)C(=O)c2c[nH]c3ccccc23)cc1C | 0.963%
20 | COc1ccc(NC(=O)C2CCC(CNS(=O)(=O)c3cccs3)CC2)cc1 (stereo not given) | -6.87%

Row | Structure (SMILES) | activity change, negative = cytotoxicity
21 | CCOC(=O)c1c(NC(=O)CSc2ncccn2)sc2c1CCN(Cc1ccccc1)C2 | -20.4%
22 | CCN(CC)c1ccc2cc(S(=O)(=O)c3ccc(Cl)cc3)c(=O)oc2c1 | -1.8%
23 | CCCOc1ccc(NC(=O)c2c(-c3ccccc3)noc2C)cc1 | -4.14%
24 | N#Cc1c2ccc(O)cc2n2ccccc12 | -20.3%
25 | CC(C)(C)[C@H]1CCC(=O)N([C@H](CSc2ccccc2)Cc2ccccc2)CC1 | -13.4%
26 | C/C(=N\NC(=O)CC#N)c1cc2ccc(O)cc2oc1=O | 2.81%
27 | CCN(CC)c1ccc2cc(C#N)c(=O)oc2c1 | -3.09%
28 | CCN(c1ccccc1)S(=O)(=O)c1ccc(OC)c(NC(=O)CN(C)C)c1 | -8.81%
29 | N#C/C(=C\c1ccc(N2CCOCC2)o1)C(=O)NCCc1ccccc1 | -8.25%
30 | Cc1cc(CNC(=O)c2ccc3c(c2)OCO3)c2ccccc2n1 | -25.7%
31 | CCCN1CCc2c(sc(NC(=O)C3CCN(S(=O)(=O)c4cccs4)CC3)c2C(N)=O)C1 | -11.7%
32 | CCOC1=NN(c2ncc(C(F)(F)F)cc2Cl)C(=O)C1 | -4.45%
33 | Cc1cc2cc(CNC(=O)c3ccco3)ccc2n1C | -11%
34 | COCCNC(=S)N/N=C/c1ccc(-c2ccc([N+](=O)[O-])cc2)o1 | -6.8%
35 | O=C(NS(=O)(=O)c1ccc(Cl)s1)c1ccccc1 | -7.08%
36 | COc1cc(/C=C(\C#N)C(=O)NC(C)C)cc(Cl)c1O | -7.73%
37 | O=C(COC(=O)c1cc(S(=O)(=O)N2CCCCC2)ccc1N1CCOCC1)c1ccccc1Cl | -6.29%
38 | CCOc1ccc(NC(=O)CN(C)C(=O)CCCNC(=O)c2ccc(Cl)cc2)cc1OCC | -3.8%
39 | CCN(CC)CCNC(=O)c1sc2nc(-c3ccccc3)cn2c1C | -4.09%
40 | CC(C)OCCCn1c(=N)c(C(N)=S)cc2c(=O)n3ccccc3nc21 | -4.01%
